Most compounds without a hit are left out; they make up all but 12% or so of the library.
PLK1 PBD inh: blocks phosphopeptide binding to human PLK1 polo-box domain. Plk1 PBD binding of FITC phosphopeptide, fluorescence polarization. Potency, µM, for the others: max response, negative = inhibition, usual class: inhibitors. 2.8% of 360,000 active. AID 720504; note: series mostly up to about 57 µM; % is set by controls: 0 for no effect and ±100 for the full control effect; nearly all actives have a fitted effect of over 65% in size
BAZ2B inh: inhibitors of human BAZ2B bromodomain; Q9UIF8; 4.4% of 360,000 active; AlphaScreen BAZ2B-H3K14Ac peptide displacement; AID 504333; Potency, µM (top dose mostly 114 µM), inactives show at the highest dose activity change, negative = inhibition, most hits filed as inhibitors; note: % is set by controls: 0 for no effect and ±100 for the full control effect; nearly all actives have a fitted effect of over 60% in size
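AlphaScreen displacement: compounds (up to 110uM) incubated 30 min at room temperature with a preformed 50 nM BAZ2B/50 nM biotinylated H3K14Ac peptide complex in PBS pH 7.4 with Tween-20. Donor and acceptor beads at 10 ug/mL final added, 20 min light-protected before reading.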
HP1b chromo inh: blocks HP1-beta chromodomain binding to methylated histone tails | AID 540317 | AlphaScreen HP1-beta / biotin-H3K9me3 peptide binding | 0.56% of 390,000 active | Potency, µM (titrated, usually from 114 µM), without a hit: at the top dose activity change, negative = inhibition, most hits filed as inhibitors | P83916; note: nearly all actives have a fitted effect of over 70% in size
Target sequence (P83916 whole entry, looked up): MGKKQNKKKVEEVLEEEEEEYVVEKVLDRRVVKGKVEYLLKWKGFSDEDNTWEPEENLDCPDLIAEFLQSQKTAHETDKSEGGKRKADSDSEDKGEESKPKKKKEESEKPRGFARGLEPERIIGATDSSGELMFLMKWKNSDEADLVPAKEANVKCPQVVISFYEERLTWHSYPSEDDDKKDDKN
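Compound inhibition of the preformed complex between 50 nM HP1-beta and 50 nM biotinylated H3K9me3 peptide was read by AlphaScreen. Buffer was PBS pH 7.4 with 0.01% Tween-20. Incubations ran 30 min at room temperature, with 10 ug/mL donor/acceptor beads.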
G9a inh: G9a (human) methyltransferase inhibition | 8.8% of 350,000 active | Q96KQ7 | Potency, µM (highest dose often 102 µM), for the others: at the top dose activity, negative = inhibition, most hits filed as inhibitors | G9a H3K9 monomethylation, AlphaScreen, 2 h; note: % is set by controls: 0 for no effect and ±100 for the full control effect; nearly all actives have a fitted effect of over 75% in size
Target sequence (Q96KQ7 913-1193 limits assumed): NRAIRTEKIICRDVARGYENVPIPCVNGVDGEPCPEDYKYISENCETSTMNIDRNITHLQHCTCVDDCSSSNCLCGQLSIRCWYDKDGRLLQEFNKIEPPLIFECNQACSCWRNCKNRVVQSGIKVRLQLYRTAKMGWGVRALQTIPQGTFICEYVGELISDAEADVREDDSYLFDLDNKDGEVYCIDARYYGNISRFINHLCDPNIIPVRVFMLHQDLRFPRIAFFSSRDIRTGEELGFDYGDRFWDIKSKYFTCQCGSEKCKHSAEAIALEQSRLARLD
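G9a (20 nM) preincubated 15 min RT with compounds, then 500 nM biotinylated H3K9 peptide and 20 uM SAM added; 2 h RT reaction. Monomethyl-H3K9 product detected by AlphaScreen with anti-H3K9me1 antibody, streptavidin donor and anti-rabbit IgG acceptor beads.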
JMJD2A Tudor inh: blocks the human JMJD2A Tudor domain; AlphaScreen JMJD2A-Tudor / H3K4me3 peptide binding; 4.4% of 390,000 active; Potency, µM (titrated, usually from 114 µM), without a hit: at the highest dose activity change, negative = inhibition, usual class: inhibitors; note: % is set by controls: 0 for no effect and ±100 for the full control effect; nearly all actives have a fitted effect of over 50% in size
Sfp inh: blocks B. subtilis Sfp PPTase activity | 3.5% of 310,000 active | Q9F4F7 | Potency, µM, for inactives: largest response in the series, negative = inhibition, hits mostly inhibitors | AID 1490 | Biochemical Sfp PPTase activity, qHTS;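 note: the enzyme is Sfp with the accession as filed and its product quenches rhodamine fluorescence; 0% = enzyme reaction without inhibitor and -100% = no enzyme wells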
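Compounds were incubated with enzyme (final 15 nM) for 15 min at room temperature before substrate addition started the reaction. Fluorescence at 525 nm excitation, 598 nm emission was recorded immediately and after 30 minutes.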
* = called active by the depositor; [ ] = another dose, or the depositor's remark. Calls come from the whole dose curve; as a rule, active = well fitted curve in the direction sought with a large enough effect; inconclusive = small, poorly fitted or top-dose-only effect, or another doubt; inactive = no such curve, though single readings can be large; an effect the other way counts as inactive or inconclusive. Potency is the fitted concentration of half-maximal effect.

O=c1[nH]c(NNC(=S)NC2CCCCC2)nc2c1C1(CCCC1)Cc1ccccc1-2 was read as PLK1 PBD inh -3.7%, BAZ2B inh -29.8%, HP1b chromo inh 2.5%, G9a inh -7.9%[12.7 µM], JMJD2A Tudor inh inconclusive and Sfp inh 79.4µM*.
`O=C(CN1CCN(c2ccc(F)cc2)CC1)Nc1ccc(S(=O)(=O)N2CCOCC2)cc1` gave PLK1 PBD inh -0.3%, BAZ2B inh -24.0%, HP1b chromo inh 21.3%, G9a inh 8.1%, JMJD2A Tudor inh -16.4% and Sfp inh 24.3%.
CSc1nnc(-c2cccn(Cc3ccccc3)c2=O)o1 was read as PLK1 PBD inh inconclusive, BAZ2B inh -15.6%, HP1b chromo inh 22.7%, G9a inh -34.2%, JMJD2A Tudor inh -15.8%[57.1 µM] and Sfp inh 0.9%.
Screening NC(=O)COc1ccc(C(=O)/C=C2/C(=O)Nc3ccccc32)cc1 returned PLK1 PBD inh inconclusive, BAZ2B inh -15.4%, HP1b chromo inh -3.6%, G9a inh 79.4µM*, JMJD2A Tudor inh inconclusive and Sfp inh -5.6%.
CC(C)(C)OC(=O)NCCc1nnc(SCC(=O)Nc2cccc(Cl)c2)o1 was read as PLK1 PBD inh 3.5%, BAZ2B inh 8.8%, HP1b chromo inh 12.5%, JMJD2A Tudor inh -16.9% and Sfp inh 13.4%.
Screening Cc1oc(/N=C/c2cccc3ccccc23)c(C#N)c1C returned PLK1 PBD inh 23.8µM*, BAZ2B inh -5.1%, HP1b chromo inh -36.2%, G9a inh -13.2%[59 µM], JMJD2A Tudor inh 35.5µM* and Sfp inh 0.5%.
Cc1cc2ccccn2c1C(C[N+](=O)[O-])c1ccc(N(C)C)cc1 (stereo not given) was read as PLK1 PBD inh -2.1%, BAZ2B inh 8.91µM*, HP1b chromo inh inconclusive, G9a inh 10µM*, JMJD2A Tudor inh 11.2µM* and Sfp inh -19.7%.
`COC(=O)[C@H]1[C@@H]2C[C@H]3c4[nH]c5ccccc5c4CCN3C[C@@H]2CC[C@@H]1O` gave Sfp inh 1.6%.
Screening CCCCN(C)CCCNC(=O)c1ccc2nc(N3CCCCC3)sc2c1 returned BAZ2B inh -0.9%, HP1b chromo inh 25.7%, G9a inh -34.0%[59 µM] and JMJD2A Tudor inh -4.7%.
For Cc1ccc(-c2ccc(/C=N\NC(=O)c3cc4c(ccc5ccccc54)o3)o2)cc1[N+](=O)[O-] the results were PLK1 PBD inh -2.1%, BAZ2B inh 2.3%, HP1b chromo inh 14.4%, JMJD2A Tudor inh -31.6% and Sfp inh -11.2%.
CN(C)CCCN(C(=O)c1ccc(S(=O)(=O)N(C)Cc2ccccc2)cc1)c1nc2c(F)cccc2s1 was read as PLK1 PBD inh -5.8%, BAZ2B inh inconclusive, HP1b chromo inh -10.0%, G9a inh -6.5%, JMJD2A Tudor inh inconclusive and Sfp inh -23.9%.
`CCC(Sc1nc(-c2ccccc2)c(-c2ccccc2)[nH]1)C(=O)O` (stereo not given) gave PLK1 PBD inh -15.1%, BAZ2B inh -21.3%, HP1b chromo inh 7.9%, G9a inh 50.1µM*, JMJD2A Tudor inh -26.6% and Sfp inh 14.7%.
Screening Cc1sc(N/N=C/c2cccs2)nc1-c1ccccc1 returned PLK1 PBD inh inconclusive, BAZ2B inh -27.0%, HP1b chromo inh inconclusive, G9a inh 44.7µM*, JMJD2A Tudor inh 25.1µM* and Sfp inh -9.9%.
For S=C(NCCc1ccccc1)Nc1ccc(Nc2ccccc2)cc1 the results were PLK1 PBD inh inconclusive, BAZ2B inh 8.91µM*, HP1b chromo inh 11.2µM*, JMJD2A Tudor inh 17.8µM* and Sfp inh -15.8%.
For O=C(NNc1ccc(Cl)cc1)c1c(F)cccc1Cl the results were PLK1 PBD inh -15.3%, BAZ2B inh -12.4%, HP1b chromo inh 32.1%, G9a inh 44.7µM*, JMJD2A Tudor inh -6.6% and Sfp inh 16.6%.
`CC(C)[C@@H]1NC(=O)[C@@H](Cc2ccccc2)NC(=O)[C@H](CC(=O)O)NC(=O)CNC(=O)[C@H](CCCN=C(N)N)NC1=O` gave Sfp inh 0.9%.
Screening COCC(=O)Nc1nc(-c2ccccc2)c(C)s1 returned PLK1 PBD inh inconclusive, BAZ2B inh 9.3%, HP1b chromo inh -4.0%, G9a inh 44.7µM*, JMJD2A Tudor inh -11.2% and Sfp inh -2.0%.
CCOc1cc(/C=C2\SC(=O)N(CC(=O)Nc3ccccc3F)C2=O)cc([N+](=O)[O-])c1O was read as PLK1 PBD inh 23.8µM*, BAZ2B inh 39.8µM*, HP1b chromo inh 35.5µM*, G9a inh 15.8µM*, JMJD2A Tudor inh -19.5%[11.4 µM] and Sfp inh -15.7%.
CCC(=O)N1CCc2cc(S(=O)(=O)NCCC(=O)Nc3cc(C)ccc3OC)ccc21 was read as HP1b chromo inh 29.8%, G9a inh -35.7%[59 µM] and JMJD2A Tudor inh -18.0%.
For Cc1cccc(OC(C)C(=O)Nc2nc(-c3ccncc3)cs2)c1 (stereo not given) the results were PLK1 PBD inh inconclusive, BAZ2B inh 5.1%, HP1b chromo inh 21.9%, G9a inh 35.5µM* and JMJD2A Tudor inh -5.2%.
CC(OC(=O)C1CCN(S(=O)(=O)c2ccc(Cl)cc2)CC1)C(=O)NC1CCCCC1C (stereo not given) was read as PLK1 PBD inh -7.4%, BAZ2B inh -16.8%, HP1b chromo inh 31.1%, G9a inh inconclusive, JMJD2A Tudor inh -14.0% and Sfp inh 2.0%.
`CCCCn1c(=O)nc2n(-c3ccc(C)cc3)c3ccccc3cc-2c1=O` gave PLK1 PBD inh -1.1%, BAZ2B inh 5.2%, G9a inh 17.8%, JMJD2A Tudor inh -4.6% and Sfp inh -17.8%.
For CSc1ccc(CCNC(=O)CCc2nnc3ccc(N4CCC5(CC4)OCCO5)nn23)cc1 the results were PLK1 PBD inh -9.5%, BAZ2B inh -7.5%[57.1 µM], HP1b chromo inh 17.8%, G9a inh 46.6%, JMJD2A Tudor inh -24.4% and Sfp inh 5.0%.
Screening CC(C)NC(=O)c1ccc(N(Cc2ccc(Cl)cc2)S(C)(=O)=O)cc1 returned PLK1 PBD inh -5.2%, BAZ2B inh -5.0%, HP1b chromo inh 30.7%, JMJD2A Tudor inh 0.0% and Sfp inh 6.7%.
Screening Cc1cccc(NNC(=S)Nc2c(C)cccc2C)c1 returned PLK1 PBD inh -26.4%, BAZ2B inh 14.1µM*, HP1b chromo inh -5.6%[57 µM], G9a inh 44.7µM*, JMJD2A Tudor inh 14.1µM* and Sfp inh 9.2%.
CC(C)CC1C(=O)N(Cc2cn(CCC3OCCO3)nn2)CCS(=O)(=O)N1Cc1ccc(-c2ccncc2)cc1 (stereo not given) was read as PLK1 PBD inh -13.2%.
Screening CSc1ccc(CN2CCN(C(=O)c3ccc([N+](=O)[O-])cc3)CC2)cc1 returned PLK1 PBD inh -2.5%, BAZ2B inh 50.1µM*, HP1b chromo inh inconclusive, JMJD2A Tudor inh 22.4µM* and Sfp inh -18.9%.

Screening data (PubChem BioAssay)
